Measurements as given in PubChem BioAssay AID771 (SRMLSC, 2007).
In all, about 3,300 compounds went through this assay and about 55 (2%) were called active.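 The calls were made as follows: active = growth inhibition above 90%, meaning viable cell count by imaging cut by more than 90% versus vehicle controls; inactive = growth inhibition below 90%.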 Many of the other results were omitted from the sample, so actives are more common in it than they were.

Assay: HT29 colon tumor cell growth inhibition, primary screen, imaging, high content imaging, 48 h, CellTiter-Glo (AID 771);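 as to condensed nuclei: condensed means Hoechst nuclear area under control median minus 1.5 SD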
Details: HCS imaging cell count, at 10 µM, stronger effect = higher value; for condensed nuclei: measured here: percent cells with condensed nuclei
[1] = measured here: ATP CellTiter-Glo viability inhibition

Row | Compound | growth inhibition | growth inhibition [1] | condensed nuclei
1 | CN1CCN(Cc2c(O)c(Cl)cc3c(-c4ccccc4)cc(=O)oc23)CC1 | 8.72% (inactive) | -6.84% | 1.6%
2 | CCOc1cc2nc(-c3ccc(OC)c(OC)c3)nc(N3CCOCC3)c2cc1OC | 97.2% (active) | 90% | 39.3%
3 | CC(NC(=O)c1ccc(=O)oc1)c1ccccc1 (stereo not drawn) | 53.4% (inactive) | -2.53% | 5.45%
4 | c1ccc2c(c1)[nH]c1c(N3CCN(C4CCCCC4)CC3)ncnc12 | 58.7% (inactive) | 2.53% | 3.08%
5 | COCCNc1oc(-c2ccc(C)cc2)nc1C#N | 11.6% (inactive) | -12.3% | 2.76%
6 | Clc1ccc(-n2ncc3c(NCc4ccco4)ncnc32)cc1 | 92.3% (active) | 76.5% | 19.6%
7 | CCSC1=C(C#N)C(c2cccs2)C(C(=O)OC)=C(C)N1 (stereo not drawn) | -14.9% (inactive) | -4.48% | 2.41%
8 | CCOc1ccc(C2C(C#N)=C(N)SC(N)=C2C#N)cc1OC | 25.3% (inactive) | 1.94% | 0.7%
9 | N#Cc1ccc(-c2ccc(OCC(O)Cn3nnc4ccccc43)cc2)cc1 (stereo not drawn) | 10.4% (inactive) | -1.94% | 1.87%
10 | CCc1ccc(NC(=O)CSC2=C(C#N)C(c3ccco3)C3=C(CCCC3=O)N2)cc1 (stereo not drawn) | 86.5% (inactive) | 58.1% | 11.8%
11 | COc1cccc(NC(=O)CSC2=C(C#N)C(c3ccco3)C3=C(CCCC3=O)N2)c1 (stereo not drawn) | 61% (inactive) | 34.8% | 1.16%
12 | COCc1cc(=O)[nH]c(Nc2nc3ccccc3o2)n1 | 89.2% (inactive) | 76.3% | 2.5%
13 | Cc1cccc(OCc2nc(C)cc(=O)[nH]2)c1 | 37.9% (inactive) | 1.04% | 2.19%
14 | Cc1occc1C(=O)OCC(=O)Nc1ccc(F)cc1 | 41.9% (inactive) | 18.1% | 4.91%
15 | CCN(CC)CCN1C(=O)C(=O)/C(=C(/O)c2c(C)[nH]c(C(=O)OC)c2C)C1c1ccccc1 (stereo not drawn) | 29.2% (inactive) | 26.4% | 11%
16 | CC(=N\O)/C(CN(C)C)=N/O | 19.1% (inactive) | 5.48% | 2.85%
17 | c1cncc(-c2nnc3sc(-c4ccco4)nn23)c1 | 28% (inactive) | 26.6% | 21.4%
18 | Fc1ccc2[nH]c3c(N4CCN(C5CCCCC5)CC4)ncnc3c2c1 | 94% (active) | 85.4% | 10.8%
19 | CC(COc1ccccc1)NC(C)C(O)c1ccc(O)cc1 (stereo not drawn) | 22.6% (inactive) |  | 2.89%
20 | C(=N\n1cnnc1)/c1cccc(Oc2ccccc2)c1 | -29.2% (inactive) | -4.38% | 2.95%
21 | COC(=O)c1cc(Br)c(=O)n(Cc2ccco2)c1 | 48.5% (inactive) | -15.8% | 2.45%
22 | CC(=O)/C=C(\C)NCCNc1c(F)c(F)c(CO)c(F)c1F | 23.4% (inactive) | 0.5% | 1.42%
23 | CCOc1ccc(Cn2c(O)cc(=O)[nH]c2=O)cc1 | -7.52% (inactive) | -20.8% | 1.27%
24 | CC1CN(C2CCN(C(=O)c3ccccc3Cl)CC2)CC(C)O1 (stereo not drawn) | -18.6% (inactive) | -39.5% | 4.01%

Row | Compound | growth inhibition | growth inhibition [1] | condensed nuclei
25 | C=CCN(C(=O)CCC(=O)O)C1CC(=O)N(c2ccc(OC)cc2)C1=O (stereo not drawn) | -35.5% (inactive) | -24.9% | 1.95%
26 | COc1ccc(C(C)=O)cc1CSCCC(=O)O | -39.8% (inactive) | -10.3% | 1.66%
27 | CCN(CC)c1ccc(-c2nn3c(-c4cccnc4)nnc3s2)cc1 | 90.1% (active) | 75% | 4.92%
28 | CN(C)CC(O)COc1ccc(C(C)(C)c2ccc(OCC(O)CN(C)C)cc2)cc1 (stereo not drawn) | 99.1% (active) | 95.7% | 29.1%
29 | CCOc1ccc(-c2nnc3sc(COc4ccccc4)nn23)cc1 | 41.5% (inactive) | -17% | 2.51%
30 | CN(C1CCS(=O)(=O)C1)S(=O)(=O)c1cccc2nsnc12 (stereo not drawn) | -12.3% (inactive) | 2.06% | 8.15%
31 | CCCc1nc(N2CCOCC2)c(C#N)c2c1CCCC2 | 24% (inactive) | 6.89% | 0.7%
32 | N#CC1=C(N)NC(SCc2ccc(F)cc2)=C(C#N)C12CCCCC2 | 95.4% (active) | 69.3% | 27.3%
33 | COc1ccccc1N1CCN(C2CCN(C(=O)c3cccs3)CC2)CC1 | 32% (inactive) | 11.2% | 4.31%
34 | Fc1ccc2[nH]c3c(N4CCN(c5ccccc5)CC4)ncnc3c2c1 | 81.6% (inactive) | 84.2% | 29.2%
35 | CCOc1c(C)cc2[nH]c(CCC(=O)O)nc2c1C | 26.2% (inactive) | 7.89% | 2.92%
36 | CCCCOc1cccc(-c2nnc(N)s2)c1 | 2.4% (inactive) | -0.17% | 3.96%
37 | Cc1[nH]c2ccc(F)cc2c(=O)c1SC(F)(F)C(F)C(F)(F)F (stereo not drawn) | 31.7% (inactive) | -13.7% | 3.08%
38 | CN(C)CC(O)COc1ccc(-c2ccc(C#N)cc2)cc1 (stereo not drawn) | 71.1% (inactive) | 51.9% | 5.66%
39 | CN(C)CCCN1c2ccccc2CCc2ccc(Cl)cc21 | 89.6% (inactive) |  | 39.3%
40 | CCCc1nnc(SCc2ccc(OCC)cc2)n1N | 34.1% (inactive) | 0.5% | 1.98%
41 | CNCCC(Oc1ccc(C(F)(F)F)cc1)c1ccccc1 (stereo not drawn) | 98.6% (active) |  | 23.4%
42 | Brc1ccc2c(c1)CNc1c(ncnc1N1CCOCC1)O2 | 45.1% (inactive) | 12.2% | 0.48%
43 | CCCc1[nH]nc2c1C(c1cccc(OC)c1)C(C#N)=C(N)O2 (stereo not drawn) | 55.3% (inactive) | 9.76% | 16.6%
44 | Fc1ccc2[nH]c3c(N4CCSCC4)ncnc3c2c1 | 38.7% (inactive) | 37.9% | 4.52%
45 | COc1ccc(C(=O)NCCCCCC(=O)O)cc1OC | 5.72% (inactive) | 3.37% | 1.69%
46 | O=C(O)c1ccc(C2CCCCC2)cn1 | -17.2% (inactive) | -12.9% | 0.69%
47 | CC1CN(C2CCN(C(=O)c3ccccc3)CC2)CC(C)O1 (stereo not drawn) | 92.5% (active) | -44.3% | 3.65%
